94 molecules from PubChem BioAssay AID463173 (ICCB-Longwood Screening Facility, Harvard Medical School, 2010) can be followed below.

Screen size: about 52,000 compounds; about 1,700 (3.3%) were called active. No stated cut-off is given here; in the data, active means survival mostly below about 52% (no sharp cut-off); inactive means mostly above about 56%. The full list was thinned out, with actives kept by preference.

This test concerns Wild type. The experiment in a line: S. aureus survival, RN4220 and DeltatarO strains – OD600, teichoic acid synthesis inhibitors, primary screen (AID 463173). The note with it: S. aureus RN4220 wild type/DeltatarO growth, OD600, 18 h, stronger effect = lower value, screened at 18.75 µg/mL (by protocol).
As for `CCCn1nc(NC(=O)c2cccc(Cl)c2)c2cc3cccc(C)c3nc21`, the survival is 87% (inactive).

Turning to `N#CSc1cnc(NC2CCCCC2)s1`, the survival was 2% (active).

For the molecule `CCOc1ccc(NC(=O)CSc2nc3ccccc3nc2N2CCOCC2)cc1`, the survival was 112% (inactive).

For `COCCN(Cc1ccc(C)c(Br)c1)S(=O)(=O)c1ccc2[nH]c(=O)ccc2c1`, the survival was -3% (active).

`COc1ccc(-c2cc(C(=O)Nc3c(Cl)cccc3Cl)no2)cc1OC`: the survival was 79% (inactive).

Turning to `CCOC(=O)c1cnc2c(C)cc(Cl)cc2c1NCCc1ccc(OC)c(OC)c1`, the survival is 48% (inactive).

On to `CCN(C(=O)c1cc2c(Cl)nc3ccccc3c2s1)c1cccc(Cl)c1`, for which the survival was 76% (inactive).

`COc1ccc(CNS(=O)(=O)c2cnc(N)nc2)cc1`: the survival was -4% (active).

`O=S(=O)(c1ccc(Br)cc1)c1nnn2c1nc(NCc1ccc3c(c1)OCO3)c1sccc12`: the survival was 90% (inactive).

In the case of `O=C(CSc1nnc(Cn2nnc3ccccc32)o1)N(Cc1ccc(Cl)cc1)c1ccccc1`, the survival is 141% (inactive).

In the case of `CC(C)CC(=O)Nc1ccc(C(=O)OCc2cc(=O)n3nc(C4CCCCC4)sc3n2)cc1`, the survival was 47% (inactive).

For the molecule `CCOc1ccc(-c2c(C)nn3c(C)c(C(=O)Nc4cccc(Cl)c4C)cnc23)cc1OCC`, the survival was 67% (inactive).

Regarding `Cc1ccc2nc(COc3ccccc3NC(=O)c3ccc(F)cc3)cc(=O)n2c1`, the survival is -3% (active).

For the molecule `COc1ccc(C2=C(Nc3ccc(C)cc3C)c3ccccc3C2=O)cc1`, the survival was 76% (inactive).

In the case of `CCOC(=O)CCNC(=O)N1CCN(S(=O)(=O)c2ccc3c(ccn3C)c2)CC1`, the survival was 113% (inactive).

With `CCOC(=O)c1cc(S(=O)(=O)N2CCN(c3cccc(C)c3C)CC2)[nH]n1`, the survival is 72% (inactive).

Turning to `CCC(O)c1nc2ccccc2n1Cc1cc(C)ccc1C` (centres undefined), the survival was 99% (inactive).

`Cc1ccc(CSc2ccc3nnc(CCNS(=O)(=O)c4ccc(C)cc4)n3n2)cc1`: the survival was 82% (inactive).

`COc1ccc(OCCn2cc(C(=O)C3CCCCC3)c3ccccc32)cc1`: the survival was 31% (inactive).

With `Cc1nc(-c2ccc(C)c(N3CCN(C(=O)Nc4ccc(Br)cc4)CC3)c2)no1`, the survival is -1% (active).

In the case of `CCCCN(C)CCCNC(=O)C1CCN(S(=O)(=O)CCC)CC1`, the survival was 77% (inactive).

As to `COc1ccccc1N1CCN(C(=O)c2cc(-c3ccc(F)cc3)on2)CC1`, the survival was 73% (inactive).

Turning to `COc1ccc(NC(=O)c2cccn2-c2nnc(N3CCCCC3)s2)c(OC)c1`, the survival was 73% (inactive).

With `O=C(COCc1cc(-c2cccs2)on1)Nc1cccc(Cl)c1Cl`, the survival is 59% (inactive).

On to `Cc1cccc(CNC(=O)c2ccc(N3Cc4ccccc4Oc4ncccc43)s2)c1`, for which the survival is 69% (inactive).

Take `CCOc1cc(Cl)c(S(=O)(=O)n2ccnc2)cc1Cl`: the survival was 74% (inactive).

As to `CC1(C)Cc2ccccc2-c2nnc(-c3ccccc3)n21`, the survival is 95% (inactive).

Take `CCOc1ccc(C2=C(C(=O)CC)Sc3nncn3N2C(=O)CC)cc1`: the survival was -1% (active).

Consider `CCc1ccc(Sc2cc(C(=O)NCCCN3CCCC(C)C3)c3ccccc3n2)cc1` (centres undefined), for which the survival was 71% (inactive).

In the case of `COC(=O)c1sc(-c2ccccc2)cc1NC(=O)c1cccc(Cl)c1`, the survival was 38% (inactive).

Take `COc1cccc(CNC(=O)c2c(C)nn(-c3cccc(C)c3)c2-n2cccc2)c1`: the survival was 71% (inactive).

For `O=C(CSc1nc(-c2ccccc2)cc(=O)[nH]1)c1ccccc1`, the survival was 119% (inactive).

Turning to `CCOC(=O)c1cnc2c(ccc3ccccc32)c1Nc1ccc(OC)cc1OC`, the survival is 6% (active).

Regarding `Cc1ccc2c(c1)c(=O)c(C(=O)c1ccncc1)cn2CC(=O)Nc1c(C)cccc1C`, the survival was 72% (inactive).

On to `CCOC(=O)c1c(Nc2ccc(OCC)cc2)nnc(-c2ccccc2)c1-c1ccccc1`, for which the survival was 2% (active).

With `O=C1CC(c2nnc(Cc3cccc(Cl)c3)o2)CN1c1ccccc1` (centres undefined), the survival is 113% (inactive).

As for `O=C(Nc1ccccc1)C1CCCN1C1CCCCC1` (centres undefined), the survival is 108% (inactive).

Turning to `O=C(NC1CC2CCCC(C1)N2CC(=O)N1CCCc2ccccc21)c1ccccc1` (centres undefined), the survival was 97% (inactive).

As for `CCc1nn(CC(=O)NCCc2ccc(OC)c(OC)c2)c(=O)c2cc3occc3n12`, the survival was 147% (inactive).

`Cc1ccc(Cl)cc1N1CCN(C(=O)c2c(C)oc3ncnc(N4CCCCC4)c23)CC1`: the survival was -6% (active).

On to `O=C(Cn1c(=O)c2ccccc2n(CC(=O)Nc2ccc(F)cc2)c1=O)NCCc1ccccc1`, for which the survival is 127% (inactive).

Consider `CCOCCCNC(=O)C(c1ccc(OC)cc1)N(Cc1ccc2c(c1)OCO2)C(=O)c1ccc(NC(C)=O)cc1` (centres undefined), for which the survival is 69% (inactive).

On to `Cc1ccc(CNC(=O)CSc2c(C(C)C)cnc3c2c(=O)n(C)c(=O)n3C)cc1`, for which the survival is 58% (inactive).

Turning to `CCN(CC)CCNC(=O)c1ccc2c(c1)NC(=O)C(CS(=O)(=O)Cc1cccc(Br)c1)N2` (centres undefined), the survival is 134% (inactive).

For `CCc1nc(NCCCO)c2nnn(Cc3ccccc3F)c2n1`, the survival is 106% (inactive).

For the molecule `Cc1cccc(C)c1OCC(=O)N1CCC(c2nc3ccccc3o2)CC1`, the survival was 81% (inactive).

On to `COCCCNC(=O)C1CCN(c2nnc(-n3cccc3CNc3ccc(C)cc3)s2)CC1`, for which the survival was 72% (inactive).

Take `COc1cc(-c2ccno2)ccc1S(=O)(=O)N1CCN(c2ccc(F)cc2)CC1`: the survival is 63% (inactive).

For `COc1ccc(NC(=O)C2=C(C)Nc3ncnn3C2c2cccn2C)cc1` (centres undefined), the survival was 85% (inactive).

As for `Cc1cccc(C(=O)n2nc(C)c(S(=O)(=O)N3CCOCC3)c2C)c1`, the survival was 89% (inactive).

For the molecule `COc1ccc(-c2cc(C(F)(F)F)nc(NCc3ccc(Cl)cc3)n2)cc1`, the survival was -3% (active).

As to `COc1ccc(-c2[nH]c(-c3ccccc3)nc2SCC(=O)NC2CCCC2)cc1`, the survival is 80% (inactive).

`Cc1ccc(NC(=O)N(Cc2cn(C)c3ccccc23)C2CCCCC2)cc1C`: the survival was -1% (active).

In the case of `Cc1cccc(-c2nc3ccccc3n3c(-c4ccccc4)c4c(=O)n(C)c(=O)n(C)c4c23)c1`, the survival is 121% (inactive).

With `CCOc1ccc(CCNC(=O)CSCc2nc(-c3cccc(C)c3)oc2C)cc1OCC`, the survival is 80% (inactive).

Take `CCOC(=O)Cn1c(=O)oc2cc(S(=O)(=O)N3CCN(c4ccc(C(C)=O)cc4)CC3)ccc21`: the survival is 81% (inactive).

For `COCCNC(=S)N1CCC(c2nc(-c3ccc(N(C)C)cc3)no2)CC1`, the survival was 107% (inactive).

With `O=C(CCc1nc2cccnc2n1Cc1cccs1)Nc1cccc(C(F)(F)F)c1`, the survival was 79% (inactive).

Consider `Cc1cccc(N2CCN(C(=O)Cc3c(C(=O)O)c(C)cn3C)CC2)c1C`, for which the survival was 70% (inactive).

For the molecule `COc1ccc(-c2nc(C)c(CCNC(=O)c3ccc(C(F)(F)F)cc3)s2)cc1OC`, the survival is -4% (active).

With `COc1cccc(-c2ccc(-c3noc(-c4ccccc4Br)n3)c(OC)n2)c1`, the survival is 37% (inactive).

Take `COc1ccc(-c2nnc(SCC(=O)Nc3cccc(C(F)(F)F)c3)nc2-c2ccc(OC)cc2)cc1`: the survival was 79% (inactive).

For `CC1=CC(C)(C)N(CC(=O)c2ccccc2)c2ccc(C)cc21`, the survival is 109% (inactive).

In the case of `Cc1[nH]n2c(=O)cc(-c3ccccc3Cl)nc2c1-c1ccccc1`, the survival is -13% (active).

On to `CC1CCCCN1c1c(S(=O)(=O)c2ccc(Cl)cc2)cnc2ccccc12` (centres undefined), for which the survival is 3% (active).

On to `Cc1ccc(NS(=O)(=O)c2cn(C)c(C)n2)c(Br)c1`, for which the survival was 88% (inactive).

Take `COc1ccc(-c2noc(CN(C(=O)c3ccc(C)cc3C)C(C)C)n2)cc1`: the survival was 0% (active).

Consider `Cc1ccccc1NC(=O)c1c(NC(=O)c2ccccc2F)sc2c1CCC(C)C2` (centres undefined), for which the survival is 82% (inactive).

For the molecule `O=C(NCc1ccccc1Cl)c1cc2c(s1)-c1ccccc1SC2`, the survival is 74% (inactive).

As to `Cc1ccccc1CSc1nc(-c2cccc(F)c2)nc2c1Cc1c(CO)cnc(C)c1O2`, the survival is 85% (inactive).

Consider `Cc1ccc(C2Nc3cc(C)c(C)cc3-n3c(-c4ccccc4)c4c(=O)n(C)c(=O)n(C)c4c32)o1` (centres undefined), for which the survival was 77% (inactive).

Consider `COc1cccc(CNC(=O)Cn2c(SCC(=O)Nc3ccc(F)cc3)nc3ccccc32)c1`, for which the survival was 0% (active).

As for `Cc1cccc(N2CCCC2=Nc2ccc(Br)cc2C#N)c1`, the survival was 116% (inactive).

In the case of `COc1cccc(CNC(=O)Cn2c(SCC(=O)Nc3ccc(C)c(C)c3)nc3ccccc32)c1`, the survival is 76% (inactive).

Take `Cc1cccc(-n2c(=O)c3c(c4cc(C)ccc4n3C)n(Cc3ccccc3F)c2=O)c1`: the survival is 153% (inactive).

With `CC(C)c1ccccc1NC(=O)Cn1cnc2c1c(=O)n(C)c(=O)n2C`, the survival was 93% (inactive).

For `COc1cccc2cc(-c3nc4ccc(C)cc4[nH]3)c(=O)oc12`, the survival is 73% (inactive).

For the molecule `O=C(NC1CCCC1)C(c1ccccc1)N(C(=O)c1ccco1)C1CCCC1` (centres undefined), the survival was 88% (inactive).

As to `COC(=O)c1cc2oc(C)cc2n1CC(=O)Nc1cc(Cl)ccc1OC`, the survival is 88% (inactive).

`CCCC(C)C(=O)Nc1nnc(C(F)(F)F)s1` (centres undefined): the survival was 100% (inactive).

On to `COc1ccc(CCNCc2ccc3c(c2)n(C)c(=O)n3C)cc1OC`, for which the survival is 111% (inactive).

Take `CCc1ccc(Cn2c(CNS(=O)(=O)c3ccc(Cl)s3)nc3cccnc32)cc1`: the survival is 53% (inactive).

For `CC(C)OCCCn1c(SCc2ccccc2C#N)nc2c(sc3ccccc32)c1=O`, the survival was 76% (inactive).

`COc1ccc2c(c1)c(=O)c(C(=O)c1ccc(F)cc1)cn2CC(=O)Nc1ccc2c(c1)OCO2`: the survival is 91% (inactive).

Turning to `CCN(c1ccccc1)S(=O)(=O)c1ccc(NC(=O)c2nc(S(C)(=O)=O)ncc2Cl)cc1`, the survival is 0% (active).

`COC(=O)c1cc2oc(C)cc2n1Cc1ccccc1Cl`: the survival was -2% (active).

With `CC1C(=O)N2CCCc3cc(S(=O)(=O)N4CCC(C(N)=O)CC4)cc1c32` (centres undefined), the survival was -3% (active).

As for `COc1ccc(-n2cc(-c3ccccc3)nc2SCC(=O)Nc2ccccc2)cc1Cl`, the survival is 71% (inactive).

Consider `O=S(=O)(c1ccc(-c2csc(=Nc3ccc(OC(F)(F)Cl)cc3)n2CCCO)cc1)N1CCCC1`, for which the survival is 132% (inactive).

Take `Cc1cccc(NC(=O)CN2c3ccccc3S(=O)(=O)c3ccccc32)c1C`: the survival was -3% (active).

On to `COC(=O)c1ccc(Cn2c(SCc3ccccc3F)nc3ccncc32)cc1`, for which the survival is 74% (inactive).

`CCC(=O)N1CCc2cc(S(=O)(=O)CCC(=O)N3CCN(c4ccccc4Cl)CC3)ccc21`: the survival was 78% (inactive).

With `COc1cc(Cl)c(C)cc1NC(=O)c1cnc2c(-c3cccc(C)c3)c(C)nn2c1C`, the survival is 14% (active).

Take `Cc1ccccc1-c1nnc(NC(=O)CC(C)C)s1`: the survival was 116% (inactive).
